Experiment [1] can be described thus: ACEA_AR_agonist_AUC_viability: ACEA Biosciences xCELLigence Real-Time Cell Analysis on Androgen Receptor Agonism for Viability (AID 2283775).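 For AC50: viability read 80 hours after compound addition.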 In short, it runs like this: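 22Rv1 cells; impedance growth kinetics; 8-pt 1:4 dilutions from 100 uM top final, ≤0.5% DMSO; n = 2; 80 h read; AUC viability, loss-of-signal vs DMSO.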
The nature of experiment [2]: ACEA_AR_antagonist_AUC_viability: ACEA Biosciences xCELLigence Real-Time Cell Analysis on Androgen Receptor Antagonism for Viability (AID 2283776).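 Note: 22Rv1 human prostate cancer cells growing on impedance electrode plates; area under impedance growth curve at 80 h after dosing as viability; hits lower the growth signal relative to DMSO meaning cytotoxicity.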 The method in brief:
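Impedance read-out (RT-CES): area under growth curve at 80 h post-dose, loss of signal scored vs DMSO baseline. 22Rv1 cells; 8-pt 1:4 series, top 100 uM final, ≤0.5% DMSO; biological duplicate.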

Inconclusive results are not listed. Activity calls are given as the source filed them. Rule for the calls: active = hit-call score of the fitted dose curve at least 0.9, where 1 is the maximum; inconclusive = response in the unintended direction; inactive = score below 0.9.

`CCOC(=O)C(C)Oc1ccc(Oc2cnc3cc(Cl)ccc3n2)cc1` (stereo not given): the molecule was called inactive in experiment [1] and in experiment [2].
As to `CCOC(=O)c1ccc(O)cc1`, in experiment [2], the molecule was classed as inactive.
Consider `COCCO`, for which, in experiment [2], the call was inactive.
On to `CCN(Cc1c(F)cccc1Cl)c1c([N+](=O)[O-])cc(C(F)(F)F)cc1[N+](=O)[O-]`, for which the AC50 in experiment [1] was 50 µM (active); in experiment [2], 25 µM (active).
The corresponding values for `Cc1nn(C)c(Oc2ccccc2)c1C=NOCc1ccc(C(=O)OC(C)(C)C)cc1` are 13 µM (active) and 13.8 µM (active).
On to `CN(C)C(=O)Nc1ccc(Cl)c(Cl)c1`, for which the call in experiment [1] was inactive. For the same molecule, the AC50 in experiment [2] was 50 µM (active).
`CCOC(=O)COc1cc(-n2ncc(C(F)(F)F)c(C)c2=O)c(F)cc1Cl`: the call in experiment [1] and in experiment [2] was inactive.
For the molecule `O=C(Nc1ccc([N+](=O)[O-])cc1Cl)c1cc(Cl)ccc1O`, the half-maximal activity concentration (AC50) is 0.723 µM (active) in experiment [1] and 0.821 µM (active) in experiment [2].
`CCNc1nc(N)nc(Cl)n1`: the result in experiment [2] was inactive.

Usually AC50 stands for the concentration giving half of the maximal activity seen.
